Pf Dd2 inh: Plasmodium falciparum Dd2 growth inhibition | P. falciparum Dd2 growth, SYBR Green, 72 h | AID 1347417 | Potency, µM (doses to about 28.9 µM), inactives show at the highest dose activity, negative = inhibition, most hits filed as inhibitors | 120,000 compounds, 4.3% hits; active means well fitted inhibition curve with a large enough effect;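 further: plate controls were DMSO vehicle for no effect and reference drug for full effect; nearly all actives have a fitted effect of over 65% in size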
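Infected erythrocytes (Dd2, 0.3% parasitemia, 2.5% hematocrit final) are added to compound in RPMI-1640/Albumax II medium, grown 72 h at 37C in low oxygen, then lysed with saponin/Triton-X containing SYBR Green and read by fluorescence.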
The depositor's hits bear a star; i = inactive; [ ] = remark or other dose. This is one part of a sample in which hits are shown more often than they occur. Potency means the concentration at half of the fitted maximal effect.

SMILES	Pf Dd2 inh
COc1ccc(S(=O)(=O)N2CCOC[C@H](Oc3cnccn3)C2)cc1	-6.2%[44.1 µM]
Cc1ccc(CN2CCc3oc(C)c(C(=O)N4CCSCC4)c3C2)cc1	10µM*
Cc1ccc(OCC(=O)N2CC(c3nnc(-c4ccc(C)cc4)o3)C3(CCOCC3)C2)cc1 (stereo unspecified)	i
COCCc1nncn1C1CCN(C(=O)c2ccc(OC)cc2)CC1	-7.5%
N#Cc1ccccc1CN1CCCCCCNC(=O)[C@@H]2C[C@@H](C(=O)N3CCc4ccccc4C3)C[C@@H]21	3.16µM*
COc1cncc(Nc2ncc(-c3cccc(F)c3)c3c2OCC3)c1	11.2µM*
CCn1ncc(N2CCC(NC(=O)c3ccc(C)c(C)c3)CC2)cc1=O	-10.4%
COc1ccc(Cl)cc1C(=O)N1CCC2(CC1)NC(=O)N(c1ccccc1)N2	-19.1%
CCN1C(=O)C2(CCN(S(=O)(=O)c3ccc(OC)c(Cl)c3)CC2)c2ccccc21	-15.4%
CC(C)CS(=O)(=O)N[C@H](C)c1onc(-c2ccc(F)cc2)c1C(=O)O	-11.6%[44.1 µM]
CC(Oc1ccc(F)cc1F)C(=O)N1CCC2(CC1)CC(=O)N(C)C2 (stereo unspecified)	13.9%
CCn1c(C)c(C)c2cc(C(=O)NCCCN3CCCCC3)ccc21	i
CCc1cccc(NC(=O)c2ccc3c(c2)N(CC)C2CCCCN2C3=O)c1 (stereo unspecified)	4.47µM*
CCOC(=O)C1=C(C)N=C2SC=C(CC(=O)NCC3CCCO3)N2C1c1ccc(Cl)cc1 (stereo unspecified)	2.24µM*
O=C(NCc1ccccc1)N1CCCC(c2noc(COc3ccccc3)n2)C1 (stereo unspecified)	i
O=C(COc1ccc(F)cc1F)N1C[C@H]2CC=CC[C@H]2C1	-28.3%
O=C(N1CCC(N[S+](=O)([O-])Cc2ccccc2F)CC1)N1CC2CC(C1)[C@H]1CCCC(=O)N1C2 (stereo partly specified)	i
CCN(CC)CCn1c(=N)n(CCOc2ccccc2Cl)c2ccccc21	4.47µM*
C1CCC(CN2CCn3c(nnc3C3CCCNC3)C2)CC1 (stereo unspecified)	-7.4%
COc1ccc(N2CCN(CC(O)COc3ccccc3C(C)(C)C)CC2)cc1 (stereo unspecified)	9.5%
Cc1cccc(CCNC(=O)c2noc(-c3ccc4c(c3)OCO4)n2)c1	36.9%
COCC1CCN(Cc2cc3ccc(OC)cc3nc2-c2cccc(C)c2)C1 (stereo unspecified)	11.2µM*
COC(=O)CC1Oc2ccc(F)cc2-n2cc(-c3ccc(Cl)cc3)nc21 (stereo unspecified)	11.2µM*
CCc1cnc(N2CCC(COc3ccc4c(cnn4CCC(=O)O)c3)CC2)nc1	i
CN1c2cc(C(=O)Nc3cccc(OC(F)(F)F)c3)ccc2C(=O)N2CCCCC21 (stereo unspecified)	-20.0%
SMILES	Pf Dd2 inh
CCOc1ccc2c(c1)NC(c1ccc(OCC)c(OCC)c1)=NC(c1ccc(F)cc1)=N2	12.6µM*
CC(C)c1noc(-c2cccn3c(CNC(=O)C4CCCC4)nnc23)n1	i
CCCNC(=O)NC[C@@H]1C=C(C)[C@H](Cc2nc3ccccc3[nH]2)C[C@H]1C(C)C	i
CCS(=O)(=O)NCc1cccnc1Oc1cccc(C(F)(F)F)c1	0.5%
COc1ccc(C(=O)N[C@@H](Cc2ccccc2)C(=O)N2CCCOCCNC(=O)CC2)cn1	-16.5%
O=C(Cc1ccc(O)cc1)N1Cc2ccccc2CC2(CCN(Cc3ccncc3)C2)C1 (stereo unspecified)	7.94µM*
O=C(NC1CC1)c1ccccc1OC1CN(Cc2cccc(C(F)(F)F)c2)C1	-24.3%
CCN1CCN(CC(O)COc2cccc(CNCCCc3scnc3C)c2)CC1 (stereo unspecified)	i
CCCn1c(C)cnc1CC1CCCN(S(=O)(=O)c2cn(C)cn2)C1 (stereo unspecified)	-8.6%
Cc1ccc(NC(=O)c2ccc(-c3cccc(Cl)c3C)o2)cc1	20.3%
CC(=O)N[C@H]1C[C@@H](c2nc(-c3cccnc3)no2)N(C)C1	-18.8%[44.1 µM]
CCCNC(=O)c1ccc2nc(CCc3ccccc3)oc2c1	3.9%
CC(=O)N1CCN(C[C@@H]2C=C(C)[C@H](Cc3nnc(-c4cncn4C)o3)C[C@H]2C(C)C)CC1	-11.5%
COc1ccc(Cn2ccc3nc(C)c(C(=O)NCc4cccc(OC)c4)cc3c2=O)cc1	-25.0%
O=C(NCc1ccc(F)cc1)N1CCC(c2noc(-c3ccncc3)n2)C1 (stereo unspecified)	-0.2%[5.79 µM]
COc1ccc(C(=O)N[C@@H]2CCC[C@@H]2C(=O)N2CCN(c3ccccn3)CC2)cn1	-7.5%
O=C([C@@H]1C[C@H](F)CN1C(=O)NCc1cccc(F)c1)N1CCc2ccccc2C1	i
O=C1NC2(CCN([S+](=O)([O-])c3cccs3)C2)Oc2ccccc21 (stereo unspecified)	i
COCCNC(=O)c1ccc(OC)cc1OC1CCN(Cc2cccc3cccnc23)CC1	i
COc1ccccc1-n1cc(C(=O)NC(Cc2ccco2)C(=O)O)cn1 (stereo unspecified)	-9.3%
